This note sets out measurements from PubChem BioAssay (EPA / NIEHS).

Assay [1] is described as follows: ACEA_ER_80hr: ACEA Biosciences xCELLigence Real-Time Cell Analysis on Estrogen Receptor Agonism for Proliferation (AID 2282667; active = hit-call score of the fitted dose curve at least 0.9, where 1 is the maximum). The note with it: T47D proliferation, impedance (xCELLigence), 80 h. Put shortly: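 Impedance readout (RT-CES) of T47D proliferation at 80 h post-dose; gain of signal vs DMSO baseline. Compounds: 8 conc, 1:4 serial, top 100 uM final, ≤0.5% DMSO; biological duplicate.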

Assay [2] can be described thus: APR_HepG2_CellCycleArrest_24hr: Apredica 24-hour HepG2 Assay for Cell Cycle Arrest (AID 2282905).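 Also: cell cycle arrest scored as ratio of 2N to 4N nuclear DNA content.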 The note with it: imaging, actives raise or lower the signal. The method, boiled down: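 Step one: dose HepG2 with test compounds, 0.39–200 uM, 0.5% DMSO, 24 hr. Step two: fix, permeabilize, stain nuclei with Hoechst 33342. Step three: image six fields per well at 20x, quantify DNA content, fit bidirectionally relative to DMSO.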

The nature of assay [3]: APR_HepG2_NuclearSize_24hr: Apredica 24-hour HepG2 Assay for Nuclear Size (AID 2282907). The note with it: high-content imaging, actives raise or lower the signal. The method, boiled down:
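After fixation and permeabilization, 24-hr-treated HepG2 cells were stained with Hoechst 33342 and imaged on an ArrayScan (20x). Doses spanned 0.39–200 uM in duplicate. Nuclear diameter changes in either direction were fitted relative to 0.5% DMSO controls.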

Assay [4] can be described thus: APR_HepG2_CellLoss_24hr: Apredica 24-hour HepG2 Assay for Cell Loss (AID 2282908).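 As to AC50: fit in both directions so a hit may be cell loss or gain.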 The note with it: high-content imaging. The method, boiled down:
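Duplicate wells received compound at ten concentrations (0.39–200 uM; final DMSO 0.5% v/v). After fixation with formaldehyde, nuclei stained with Hoechst 33342 were imaged at 20x. Loss or gain of cell count was fitted relative to DMSO controls.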

A short description of assay [5]: APR_HepG2_MicrotubuleCSK_24hr: Apredica 24-hour HepG2 Assay for Microtubule CSK Stabilty (AID 2282909). The note with it: HepG2 microtubule cytoskeleton imaging, actives raise or lower the signal. The method, boiled down:
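Microtubule stability is scored from tubulin immunofluorescence in fixed HepG2 cells imaged at 20x. Cells receive ten compound concentrations up to 200 uM for 24 h; taxol and DMSO serve as positive and negative controls.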

Assay [6] in a line: APR_HepG2_MitoMembPot_24hr: Apredica 24-hour HepG2 Assay for Mitochondrial Membrane Potential (AID 2282911). The note with it: imaging, actives raise or lower the signal. Put shortly:
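HepG2, 24 hr dosing, 10 concentrations 0.39–200 uM, 0.5% DMSO final. Live-cell MitoTracker Red CMXRos 250 nM 30 min, then 3.7% formaldehyde fix. HCS fluorescence imaging, 20x; bidirectional fit vs DMSO baseline.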

Assay [7] is described as follows: APR_HepG2_MitoMass_24hr: Apredica 24-hour HepG2 Assay for Mitochondrial Mass (AID 2282912). The note with it: high-content imaging, actives raise or lower the signal. The method, boiled down: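 Readout: fluorescence of MitoTracker Red CMXRos (250 nM, added 30 min pre-fixation) in fixed HepG2 cells imaged by HCS. Exposure lasted 24 hr at 0.39–200 uM; increases and decreases were both fitted relative to DMSO.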

Assay [8] is described as follows: APR_HepG2_p53Act_24hr: Apredica 24-hour HepG2 Assay for p53 Activation (AID 2282913).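 Also: p53 protein immunofluorescence averaged per cell in HepG2 with Hoechst nuclei.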 The note with it: high-content imaging, actives raise or lower the signal. The method, boiled down: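 Read-out: Cy5 immunofluorescence for p53 in fixed, permeabilized HepG2, imaged by HCS with Hoechst-defined nuclei. Dosing was 24 hr at 0.39–200 uM in 0.5% DMSO. Curves were fitted bidirectionally relative to DMSO.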

A short description of assay [9]: APR_HepG2_CellCycleArrest_72hr: Apredica 72-hour HepG2 Assay for Cell Cycle Arrest (AID 2282914). The note with it: high-content imaging, actives raise or lower the signal. The method, boiled down: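 HepG2, 72 hr exposure, 10-point 0.39–200 uM, duplicate, 0.5% DMSO final. Fix 3.7% formaldehyde 30 min RT, Triton X-100 0.5%, Hoechst 33342 2 ug/mL. ArrayScan 20x, six fields/well; DNA content per nucleus; bidirectional fit vs DMSO.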

Assay [10] can be described thus: APR_HepG2_MitoticArrest_24hr: Apredica 24-hour HepG2 Assay for Mitotic Arrest (AID 2282910). The note with it: high-content imaging, actives raise or lower the signal. Put shortly: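 High-content imaging of fixed HepG2 cells labeled with Hoechst 33342 and anti-phospho-histone H3, after 24 h treatment. Ten concentrations 0.39 to 200 uM in duplicate, final DMSO 0.5%; changes fitted both directions relative to DMSO.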

Inconclusive results are not listed. The source made the active and inactive calls. The calls were made as follows, unless noted: active = hit-call score of the fitted dose curve at least 0.9, where 1 is the maximum; inactive = score below 0.9.

Turning to `c1cc(-c2ccncc2)ccn1`, the result in assay [1], in assay [2], in [3], in assay [4], in [5] and in assay [6] was inactive. The compound was called inactive in assay [7], in [8] and in assay [9].
As a reminder, the AC50 is the concentration at which the activity in the assay is half-maximal. As for `CCCCC(CC)COC(=O)CC(C(=O)OCC(CC)CCCC)S(=O)(=O)O` (stereo not drawn), the result in [1], in assay [2], in [3], in assay [5], in assay [6] and in assay [7] was inactive. Also, the compound was called inactive in assay [9]. Moreover, the AC50 in assay [4] is 126 µM (active); in assay [8] it was 104 µM (active).
For `Cc1ccc(C)c(C)c1`, the outcome in [1], in [2], in [3], in [4], in assay [5] and in assay [6] was inactive. The call in [7], in [8] and in assay [9] was inactive.
In the case of `Cc1nc(C)nc(N2C[C@@H](C)N(c3ccnc([C@@H](C)O)n3)[C@@H](C)C2)n1`, the result in assay [1], in assay [2], in assay [3], in [4], in [5] and in assay [6] was inactive. Moreover, the compound was called inactive in assay [7], in assay [8] and in assay [9].
As to `CCCCCCOCCO`, the result in assay [1], in assay [2], in [3], in assay [4], in [5] and in assay [6] was inactive. In addition, the call in [7], in assay [8] and in assay [9] was inactive.
For `CCCCN(CCCC)CCCC`, the call in assay [1], in assay [2], in [3], in assay [4], in assay [5] and in assay [6] was inactive. The outcome in assay [8] and in assay [9] was inactive.
On to `NCCO`, for which the compound was classed as inactive in assay [1], in [2], in [3], in assay [4], in [5] and in assay [6]. The compound was classed as inactive in [7], in assay [8] and in assay [9].
Turning to `O=C(N[C@@H](Cc1ccccc1)[C@@H](O)C(=O)N1C[C@@H](O)[C@@H](O)C1)c1cc2cc(Cl)ccc2[nH]1`, the result in [1], in assay [2], in assay [3], in assay [4], in assay [10] and in assay [7] was inactive. In assay [8], the result was inactive. Also, the values for the AC50 in assay [6] and in assay [9] were 86.4 µM (active) and 91.7 µM (active), respectively.
For the compound `Nc1nc(N)c2nc(CNc3ccc(C(=O)N[C@@H](CCC(=O)O)C(=O)O)cc3)cnc2n1`, the compound was classed as inactive in [1], in [2], in assay [3], in assay [4], in assay [5] and in assay [6]. In addition, the compound was called inactive in assay [8] and in [9].
As for `O=C(O)Cc1ccccc1Nc1c(Cl)cccc1Cl`, the AC50 in assay [1] was 50 µM (active). Besides, the result in [2], in assay [3], in assay [4], in assay [10], in assay [6] and in assay [7] was inactive. Besides, the result in assay [8] and in assay [9] was inactive.
On to `CCOc1ccc2c(c1)C(C)=CC(C)(C)N2`, for which the outcome in assay [1], in assay [2], in assay [3], in assay [4], in assay [5] and in assay [6] was inactive. For the same compound, the outcome in [8] and in assay [9] was inactive.
On to `Cc1ccc(Cl)cc1`, for which the result in assay [1], in assay [2], in assay [3], in assay [4], in assay [10] and in [6] was inactive. Also, the outcome in assay [7], in assay [8] and in assay [9] was inactive.
For the compound `Oc1ccc2ccccc2c1N=Nc1ccccc1`, the AC50 in assay [1] is 6.47 µM (active); in assay [4], 34 µM (active); in [10], 27.1 µM (active); in [6], 0.0816 µM (active); in assay [9], 0.813 µM (active). Further, the compound was classed as inactive in assay [2], in assay [3], in assay [7] and in assay [8].
On to `C1CCC(SSC2CCCCC2)CC1`, for which the outcome in [1], in [3], in assay [5], in assay [6] and in assay [7] was inactive. For the same compound, the AC50 was 72.3 µM (active) in [2], 77.9 µM (active) in [4], 88.4 µM (active) in assay [8] and 62 µM (active) in assay [9].
Take `CC(=O)C(C)=CC1C(C)=CCCC1(C)C` (stereo not drawn): the compound was classed as inactive in assay [1], in assay [2], in assay [3], in assay [4], in assay [5] and in [6]. In addition, the compound was called inactive in assay [8] and in assay [9].
As to `CC(=O)OC/C=C(\C)CCC=C(C)C`, the compound was classed as inactive in assay [1], in assay [2], in assay [3], in assay [4], in assay [6] and in assay [7]. Moreover, the compound was called inactive in assay [8] and in assay [9].
For the compound `CCCCCCCCCCCCCO`, the call in assay [1], in assay [2], in assay [3], in [6] and in assay [8] was inactive. Moreover, the AC50 was 138 µM (active) in assay [4], 107 µM (active) in [10] and 52.3 µM (active) in assay [9].
`C[C@]12C=CC(=O)C=C1CC[C@@H]1[C@@H]2C(=O)C[C@@]2(C)[C@H]1CC[C@]2(O)C(=O)CO`: the AC50 in [1] is 14.8 µM (active). In addition, the compound was called inactive in assay [2], in [3], in [4], in [10], in [6] and in assay [8]. The result in [9] was inactive.
As to `O=[N+]([O-])C(CO)(CO)CO`, the compound was called inactive in [1], in assay [2], in assay [3], in assay [4], in assay [6] and in assay [7]. Further, the result in assay [8] and in assay [9] was inactive.
In the case of `CCNc1cccc(C)c1`, the compound was called inactive in assay [1], in [2], in [3], in assay [4], in assay [10] and in assay [6]. Also, the outcome in [8] and in [9] was inactive.
`CCCCOC(=O)CCCCCCCCC(=O)OCCCC`: the result in assay [1], in [2], in assay [3], in assay [4], in assay [6] and in [8] was inactive. Also, the result in assay [9] was inactive.
